Results taken from the supplement of paper PMC12669032.
Unmarked numbers belong to inactive results.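 Rule for the calls: active = AUC reduced over 20% with Padj below 0.05 in at least 2 of 3 replicates; inactive = otherwise.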

Key:
Experiment in all cases: growth AUC relative to DMSO control (median of replicates) (fraction); higher = more growth (less inhibition), active = hit call of the paper
Settings in all cases: 20 µM; 24 h
[1] = test system: Akkermansia muciniphila
How it was run: (§1)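 Gut bacteria were grown singly in mGAM at 37 °C without oxygen, from OD600 0.05, alongside 20 µM compound in 1% DMSO, and OD600 was read each hour for 24 h. Area under the growth curve was normalised to the median of solvent-only wells per plate, or to row and column medians on the industrial chemical plate. The minimum OD was set to 0 beforehand, and the reported value is the median of three biological replicates grown on separate days.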

[2] = test system: Bacteroides caccae
How it was run: as §1

[3] = test system: Bacteroides clarus
How it was run: as §1

[4] = test system: Bacteroides dorei
How it was run: as §1

[5] = test system: Bacteroides stercoris
How it was run: as §1

[6] = test system: Bacteroides thetaiotaomicron
How it was run: as §1

[7] = test system: Bacteroides uniformis
How it was run: as §1

[8] = test system: Bifidobacterium longum subsp. longum
How it was run: as §1

[9] = test system: Clostridium difficile
How it was run: as §1

[10] = test system: Collinsella aerofaciens
How it was run: as §1

[11] = test system: Coprococcus comes
How it was run: as §1

[12] = test system: Escherichia coli ED1a
How it was run: as §1

[13] = test system: Escherichia coli IAI1
How it was run: as §1

[14] = test system: Eubacterium rectale
How it was run: as §1

[15] = test system: Fusobacterium nucleatum subsp. animalis
How it was run: as §1

[16] = test system: Lactobacillus gasseri
How it was run: as §1

[17] = test system: Lactobacillus paracasei
How it was run: as §1

[18] = test system: Odoribacter splanchnicus
How it was run: as §1

[19] = test system: Parabacteroides distasonis
How it was run: as §1

[20] = test system: Parabacteroides merdae
How it was run: as §1

Compound	growth AUC [1]	growth AUC [2]	growth AUC [3]	growth AUC [4]	growth AUC [5]	growth AUC [6]	growth AUC [7]	growth AUC [8]	growth AUC [9]	growth AUC [10]	growth AUC [11]	growth AUC [12]	growth AUC [13]	growth AUC [14]	growth AUC [15]	growth AUC [16]	growth AUC [17]	growth AUC [18]	growth AUC [19]	growth AUC [20]
CCOP(=O)(NC(C)C)Oc1ccc(S(C)=O)c(C)c1 (stereo not given)	1.01	0.999	1.04	1.04	1.02	0.997	1.02	1.06	1.08	1	1.04	1.03	1.04	1.05	1.09	1.07	0.975	1.01	1.13	1.05
O=C1OCC2C1C1(Cl)C(Cl)=C(Cl)C2(Cl)C1(Cl)Cl (stereo not given)	1.09	0.965	0.991	0.987	0.871	1.04	1.01	1.06	0.987	0.926	1.01	0.979	1.01	1.07	0.925	0.927	0.991	1.09	1.07	0.987
O=C(NC(=O)c1c(F)cccc1F)Nc1cc(Cl)c(OC(F)(F)C(F)C(F)(F)F)cc1Cl (stereo not given)	0.997	0.981	0.982	1.02	1.01	0.99	0.962	0.981	1.04	0.94	0.919	0.996	1	1.01	1.01	0.989	0.976	0.993	0.964	0.988
c1cc2ccc3cccc4ccc(c1)c2c34	0.918	0.992	1	0.997	1.01	0.997	1.02	0.948	0.959	0.946	0.914	0.958	0.982	1.04	0.945	0.993	0.934	1	0.751 (active)	0.976
CCOP(=S)(OCC)SCSP(=S)(OCC)OCC	0.958	1	0.949	0.974	1.04	1.01	0.981	1.03	0.995	0.996	0.997	0.983	1.01	0.954	1.04	0.988	1.07	1.01	1	0.997
O=S(=O)(c1ccccc1)c1ccccc1	0.901	0.966	1.01	0.993	1.03	0.997	0.982	1.01	1.02	0.964	0.977	0.988	0.97	1.03	1	0.914	1.03	0.999	1.02	0.929
COC(=O)NCc1cc(/C(C)=N/OCc2cccc(C)n2)ccc1Cl	1.06	0.965	0.947	0.946	0.972	0.944	0.808	0.981	0.956	1.01	1.03	1.01	0.972	0.998	0.933	0.911	0.969	1.01	0.919	0.955
CCCCOC(=O)c1ccccc1C(=O)OCCCC	1.05	0.94	1.01	0.998	0.99	1	0.978	0.938	1.02	0.985	1	1	0.962	1.07	1.06	0.911	0.986	1.07	0.759 (active)	0.964
CCOCn1c(-c2ccc(Cl)cc2)c(C#N)c(Br)c1C(F)(F)F	1.07	0.902	0.956	0.945	0.914	0.95	0.943	1.04	0.816	0.926	1.02	0.99	0.99	1.03	1.05	0.904	0.992	0.951	0.924	0.834
Cc1cc(C)nc(NC(=O)NS(=O)(=O)c2ccccc2C(=O)OC2COC2)n1	1.03	0.952	0.973	0.945	1.04	0.752 (active)	1.03	0.858	1.05	0.98	0.97	0.986	0.983	1.07	1.02	0.884	1.08	1.01	1.02	0.997
CC(C)N1C(=O)c2ccccc2NS1(=O)=O	1.21	0.999	0.999	0.946	1	1.01	0.977	1.06	0.98	0.967	1.05	0.972	0.97	1.1	1.01	0.945	0.932	0.992	0.787	1.02
CN(C)C(CSS(=O)(=O)[O-])CSS(=O)(=O)O.[Na+]	1.01	1.02	0.998	1.03	1.03	0.98	1.13	1.01	0.943	0.999	0.987	1.03	1.01	1.5	1.11	0.952	0.984	1.05	0.979	1.03
Oc1ccc(Cl)cc1Cl	1.15	0.802	0.979	0.893	0.938	0.936	0.913	1.05	0.946	0.909	1.01	0.974	0.979	1.13	0.93	0.769	1.01	0.969	0.967	0.853
O=C(O)C(F)(F)C(F)(F)C(F)(F)C(F)(F)C(F)(F)C(F)(F)C(F)(F)F	1.01	1	1	0.998	1.01	1.04	0.963	1.04	0.991	1	1.02	1	0.998	1	1	1.01	0.966	0.979	0.934	1
COP(=S)(OC)SCC(=O)N(c1ccc(Cl)cc1)C(C)C	0.942	0.983	0.965	0.965	1.03	0.929	0.912	1.02	1.01	0.993	1.04	0.988	0.976	0.964	0.985	1.03	1.04	1	0.861	0.924
NCP(=O)(O)O	1.04	1.02	1.03	1.03	1.17	0.982	1.02	1.04	1.06	1.05	1.02	1.02	1.04	1.01	0.965	1.09	1.02	1.02	1.04	1.02
